Assay results as given in PubChem BioAssay (NCI).
About 83,000 compounds went through this panel and 20% of them were active in at least one assay; those are over-represented in the sample as a whole.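 In brief: 96-well plates, 48 h treatment, single concentration, percent growth endpoint.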 Unmarked numbers belong to inactive results. The source made the active and inactive calls. How the source made its calls: active means growth percent below 10; inactive means the rest.

Experiments:
Assay in all cases: NCI-60 one-dose screen, 48 h (100 = growth as untreated, 0 = no growth, -100 = all killed)
Settings in all cases: 10 µM unless noted
NCI-H23 lung = system: NCI-H23 lung
NCI-H226 lung = system: NCI-H226 lung
NCI-H322M lung = system: NCI-H322M lung
HOP-62 NSCLC = system: HOP-62 NSCLC
NCI-H460 lung = system: NCI-H460 lung
HOP-92 NSCLC = system: HOP-92 NSCLC
NCI-H522 lung = system: NCI-H522 lung
A549/ATCC NSCLC = system: A549/ATCC NSCLC
786-0 renal = system: 786-0 renal
COLO 205 colon = system: COLO 205 colon

With O=C1c2c[n+](Cc3ccccc3)ccc2-c2nc3ccccc3c3ccnc1c23 the growth (NCI-H23 lung) was -32.8% (active), the growth (NCI-H226 lung) was -92.2% (active) and the growth (NCI-H322M lung) was -17.8% (active). For the same compound, the growth (HOP-62 NSCLC) was -27.2% (active), the growth (NCI-H460 lung) was -55% (active) and the growth (HOP-92 NSCLC) was -45.4% (active). The growth (NCI-H522 lung) was -66.3% (active), the growth (A549/ATCC NSCLC) was -26.1% (active) and the growth (786-0 renal) was -5.78% (active). The growth (COLO 205 colon) was -90.1% (active).
C=C1CC2(OC1=O)C(=O)N(CCCCCCCCCCCCN1C(=O)C3(CC(=C)C(=O)O3)c3ccccc31)c1ccccc12 (stereo not given) gave a growth (NCI-H23 lung) of 84.6%, a growth (NCI-H226 lung) of 78.6% and a growth (NCI-H322M lung) of 95.1%. The growth (HOP-62 NSCLC) was 94.1%, the growth (NCI-H460 lung) was 73.1% and the growth (HOP-92 NSCLC) was 42.2%. The growth (NCI-H522 lung) was 16.2%, the growth (A549/ATCC NSCLC) was 97.6% and the growth (786-0 renal) was 99.1%. The growth (COLO 205 colon) was 82.6%.
In the case of CN(C)c1ccc(/C=C(\C#N)c2nc3ccccc3s2)cc1, the growth (NCI-H23 lung) is reported as 102%, the growth (NCI-H226 lung) is reported as 101% and the growth (NCI-H322M lung) is reported as 86.8%. For the same compound, the growth (HOP-62 NSCLC) was 116%, the growth (NCI-H460 lung) was 103% and the growth (HOP-92 NSCLC) was 104%. For the same compound, the growth (NCI-H522 lung) was 92.7%, the growth (A549/ATCC NSCLC) was 105% and the growth (786-0 renal) was 96.8%. For the same compound, the growth (COLO 205 colon) was 123%.
Work on CS(CCCCN=C=S)=NC(=O)c1c(F)c(F)c(F)c(F)c1F (stereo not given) yielded a growth (NCI-H23 lung) of 80.6%, a growth (NCI-H226 lung) of 99.6% and a growth (NCI-H322M lung) of 85.6%. It also gave a growth (HOP-62 NSCLC) of 109%, a growth (NCI-H460 lung) of 65.5% and a growth (HOP-92 NSCLC) of 80.8%. It also gave a growth (NCI-H522 lung) of 20.6%, a growth (A549/ATCC NSCLC) of 79.6% and a growth (786-0 renal) of 94.3%. It also gave a growth (COLO 205 colon) of 61.4%.
In the case of CCN(CC)CC(C)Nc1ccc([N+](=O)[O-])c2sc3ccccc3c(=O)c12 (stereo not given), the growth (NCI-H23 lung) is reported as 33.5%, the growth (NCI-H226 lung) is reported as 24% and the growth (NCI-H322M lung) is reported as 26.6%. The growth (HOP-62 NSCLC) was 46.2%, the growth (NCI-H460 lung) was 9.64% (active) and the growth (HOP-92 NSCLC) was 7.52% (active). For the same compound, the growth (NCI-H522 lung) was 0.683% (active), the growth (A549/ATCC NSCLC) was 14.2% and the growth (786-0 renal) was 16.3%. For the same compound, the growth (COLO 205 colon) was 10.8%.
Work on Nc1c(C(=O)Nc2cccc3c2OCCO3)sc2nc3c(cc12)CN(Cc1ccccc1)CC3 yielded a growth (NCI-H23 lung) of 85.4%, a growth (NCI-H226 lung) of 82.5% and a growth (NCI-H322M lung) of 94.3%. It also gave a growth (HOP-62 NSCLC) of 72.5%, a growth (NCI-H460 lung) of 53.4% and a growth (HOP-92 NSCLC) of 83.4%. It also gave a growth (NCI-H522 lung) of 29.3%, a growth (A549/ATCC NSCLC) of 79.3% and a growth (786-0 renal) of 87.1%. The growth (COLO 205 colon) was 90.9%.
CC(C)Oc1nc2c(c(=O)n(C)c(=O)n2C)n1C gave a growth (NCI-H23 lung) of 96%, a growth (NCI-H226 lung) of 97.1% and a growth (NCI-H322M lung) of 94.4%. For the same compound, the growth (HOP-62 NSCLC) was 92.5%, the growth (NCI-H460 lung) was 105% and the growth (HOP-92 NSCLC) was 102%. It also gave a growth (NCI-H522 lung) of 80.9%, a growth (A549/ATCC NSCLC) of 84.7% and a growth (786-0 renal) of 104%. For the same compound, the growth (COLO 205 colon) was 102%.
Compound CCOC(=O)C(Cc1cc(I)c(O)c(I)c1)NC(=O)c1ccccc1 (stereo not given) has a growth (NCI-H23 lung) of 102%, a growth (NCI-H226 lung) of 93.1% and a growth (NCI-H322M lung) of 101%. The growth (HOP-62 NSCLC) was 78.8%, the growth (NCI-H460 lung) was 104% and the growth (HOP-92 NSCLC) was -14.2% (active). For the same compound, the growth (NCI-H522 lung) was 87.5%, the growth (A549/ATCC NSCLC) was 83.8% and the growth (786-0 renal) was 97.6%. It also gave a growth (COLO 205 colon) of 108%.
O=C1c2cc3c(cc2-c2c1c1cc(F)c(F)cc1c(=O)n2C[C@H](O)CO)OCO3 was tested, and the growth (NCI-H23 lung) was -30.4% (active), the growth (NCI-H226 lung) was -74.1% (active) and the growth (NCI-H322M lung) was -3.54% (active). For the same compound, the growth (HOP-62 NSCLC) was -35.2% (active), the growth (NCI-H460 lung) was 1.39% (active) and the growth (HOP-92 NSCLC) was 9.43% (active). The growth (NCI-H522 lung) was -3.34% (active), the growth (A549/ATCC NSCLC) was -57.8% (active) and the growth (786-0 renal) was -20.8% (active). The growth (COLO 205 colon) was -17.9% (active).
With NS(=O)(=O)c1ccc(Nc2nc3n[nH]c(Nc4ccccc4)c3c(=O)[nH]2)cc1 the growth (NCI-H23 lung) was 94.9%, the growth (NCI-H226 lung) was 92.5% and the growth (NCI-H322M lung) was 101%. For the same compound, the growth (HOP-62 NSCLC) was 90.8%, the growth (NCI-H460 lung) was 103% and the growth (HOP-92 NSCLC) was 102%. For the same compound, the growth (NCI-H522 lung) was 90.4%, the growth (A549/ATCC NSCLC) was 103% and the growth (786-0 renal) was 101%. It also gave a growth (COLO 205 colon) of 96.6%.
Oc1ccccc1/C=N/Nc1ccc2ccccc2n1 was tested, and the growth (NCI-H23 lung) was 45%, the growth (NCI-H226 lung) was 83% and the growth (NCI-H322M lung) was 31.2%. The growth (HOP-62 NSCLC) was 57.3%, the growth (NCI-H460 lung) was 27.2% and the growth (HOP-92 NSCLC) was 70.9%. The growth (NCI-H522 lung) was -9.13% (active), the growth (A549/ATCC NSCLC) was 44% and the growth (786-0 renal) was 65.3%. For the same compound, the growth (COLO 205 colon) was 31.2%.
O=S(=O)(Nc1ccc(F)c(Cl)c1)c1ccc(-c2cnc(C3CC3)o2)cc1 showed a growth (NCI-H23 lung) of 24.8%, a growth (NCI-H226 lung) of 47.1% and a growth (NCI-H322M lung) of 45.7%. For the same compound, the growth (HOP-62 NSCLC) was 33.1%, the growth (NCI-H460 lung) was 10.5% and the growth (HOP-92 NSCLC) was 42%. The growth (NCI-H522 lung) was -11.5% (active), the growth (A549/ATCC NSCLC) was 21.4% and the growth (786-0 renal) was 43.2%. The growth (COLO 205 colon) was -6.19% (active).
CCCCCC(=O)Oc1ccc(/C(=C(\C)c2ccccc2)c2ccc(OCCN(CC)CC)cc2)cc1 showed a growth (NCI-H23 lung) of 79.8%, a growth (NCI-H226 lung) of 93.3% and a growth (NCI-H322M lung) of 81%. For the same compound, the growth (HOP-62 NSCLC) was 91.7%, the growth (NCI-H460 lung) was 52.3% and the growth (HOP-92 NSCLC) was 52.8%. For the same compound, the growth (NCI-H522 lung) was 62.4%, the growth (A549/ATCC NSCLC) was 67.7% and the growth (786-0 renal) was 57.4%. It also gave a growth (COLO 205 colon) of 15%.
Work on CCOC(=O)c1c2c(n3ccc(NC(=O)CCN4CCOCC4)cc13)C(=O)c1ncccc1C2=O yielded a growth (NCI-H23 lung) of 16.7%, a growth (NCI-H226 lung) of 78.5% and a growth (NCI-H322M lung) of 14.3%. The growth (HOP-62 NSCLC) was 39.9%, the growth (NCI-H460 lung) was 11.1% and the growth (HOP-92 NSCLC) was 45.1%. For the same compound, the growth (NCI-H522 lung) was -20.5% (active), the growth (A549/ATCC NSCLC) was 40.4% and the growth (786-0 renal) was 51.8%. For the same compound, the growth (COLO 205 colon) was 37.9%.
Compound COC(=O)C12C3C(=O)N(c4ccc(OC)cc4)C(=O)C3C(c3cn(-c4ccccc4)nc3C)N1[C@H](c1cn(-c3ccccc3)nc1C)[C@@H]1C(=O)N(c3ccc(OC)cc3)C(=O)[C@@H]12 (stereo not given in full) has a growth (NCI-H23 lung) of 103%, a growth (NCI-H226 lung) of 99.7% and a growth (NCI-H322M lung) of 112%. For the same compound, the growth (HOP-62 NSCLC) was 116%, the growth (NCI-H460 lung) was 99.8% and the growth (HOP-92 NSCLC) was 97.4%. For the same compound, the growth (NCI-H522 lung) was 91.2%, the growth (A549/ATCC NSCLC) was 100% and the growth (786-0 renal) was 102%. For the same compound, the growth (COLO 205 colon) was 112%.
NS(=O)(=O)c1ccc(-n2ncc3c(=O)[nH]c(CN4CCN(c5cc6c(cc5F)c(=O)c(C(=O)O)cn6C5CC5)CC4)nc32)cc1 was tested, and the growth (NCI-H23 lung) was 87.9%, the growth (NCI-H226 lung) was 100% and the growth (NCI-H322M lung) was 102%. The growth (HOP-62 NSCLC) was 113%, the growth (NCI-H460 lung) was 101% and the growth (HOP-92 NSCLC) was 88.4%. The growth (NCI-H522 lung) was 91.8%, the growth (A549/ATCC NSCLC) was 104% and the growth (786-0 renal) was 96.1%. It also gave a growth (COLO 205 colon) of 114%.
Cc1ccc2c(NCCCN(C)C)c3c(C)nn(C)c3nc2c1 was tested, and the growth (NCI-H23 lung) was 51.6%, the growth (NCI-H226 lung) was 41.7% and the growth (NCI-H322M lung) was 34.5%. The growth (HOP-62 NSCLC) was 41.1%, the growth (NCI-H460 lung) was 8.82% (active) and the growth (HOP-92 NSCLC) was 30%. For the same compound, the growth (NCI-H522 lung) was 28.3%, the growth (A549/ATCC NSCLC) was 13.7% and the growth (786-0 renal) was 37.1%. It also gave a growth (COLO 205 colon) of 13.4%.
For COc1ccc(-c2nn(-c3ccccc3)cc2/C=C/C(=O)OCc2cn(-c3ccc(F)c(Cl)c3)nn2)cc1, the growth (NCI-H23 lung) was 72.6%, the growth (NCI-H226 lung) was 80.5% and the growth (NCI-H322M lung) was 92.1%. The growth (HOP-62 NSCLC) was 78.5%, the growth (NCI-H460 lung) was 96.7% and the growth (HOP-92 NSCLC) was 101%. The growth (NCI-H522 lung) was 65.2%, the growth (A549/ATCC NSCLC) was 92.1% and the growth (786-0 renal) was 101%. The growth (COLO 205 colon) was 104%.
In the case of CC[C@H](Nc1nc(N)nc(C)c1C#N)c1nc2cccc(NCc3ccc(C(=O)NO)cc3)c2c(=O)n1-c1ccccc1, the growth (NCI-H23 lung) is reported as -22.9% (active), the growth (NCI-H226 lung) is reported as 24.3% and the growth (NCI-H322M lung) is reported as 15%. For the same compound, the growth (HOP-62 NSCLC) was 9.2% (active), the growth (NCI-H460 lung) was 3.85% (active) and the growth (HOP-92 NSCLC) was -16.7% (active). For the same compound, the growth (NCI-H522 lung) was -37.6% (active), the growth (A549/ATCC NSCLC) was 1.14% (active) and the growth (786-0 renal) was 6.94% (active). The growth (COLO 205 colon) was -2.48% (active).
OCC1C2C=CC(C2)C1CO (stereo not given) showed a growth (NCI-H23 lung) of 108%, a growth (NCI-H226 lung) of 109% and a growth (NCI-H322M lung) of 114%. The growth (HOP-62 NSCLC) was 90.9%, the growth (NCI-H460 lung) was 121% and the growth (HOP-92 NSCLC) was 60.5%. For the same compound, the growth (NCI-H522 lung) was 97%, the growth (A549/ATCC NSCLC) was 89% and the growth (786-0 renal) was 101%. It also gave a growth (COLO 205 colon) of 191%.
